KB-3-1 tox: KB-3-1 parental cell cytotoxicity. KB-3-1 viability, CellTiter-Glo ATP luminescence, 72 h. Potency, µM (highest dose often 46.1 µM), most hits filed as cytotoxic. 400,000 compounds, 1.4% hits. AID 1347075; further: on the % scale 0 is the no-effect control and ±100 the full control effect; nearly all actives have a fitted effect of over 60% in size
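Parental KB-3-1 viability, qHTS format: 72 h compound exposure, 37 °C; CellTiter-Glo; media-only wells and DMSO plates as controls; concentration-effect fits on corrected data.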
ATXN2 expr inh: reduces ATXN2 reporter expression in HEK-293 cells; 360,000 compounds, 0.72% hits; Potency, µM (series often up to 57 µM), for inactives: at the top dose activity change, negative = inhibition, hits mostly inhibitors; AID 1745845; HEK-293 ATXN2-luciferase reporter, luminescence, 24 h; further: on the % scale 0 is the no-effect control and ±100 the full control effect; nearly all actives have a fitted effect of over 55% in size
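ATXN2-luciferase reporter cells (luciferase flanked by upstream and downstream ATXN2 gene portions) were treated 24 h at 37 °C with compounds at up to 57 uM. SteadyGlo luminescence gave expression; GF-AFC fluorescence gave viability.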
HT1080NT lethal: kills 2HG-producing HT-1080-NT fibrosarcoma cells. HT-1080-NT fibrosarcoma viability, CellTiter-Glo ATP luminescence, 48 h. AID 686970. 360,000 compounds, 1.6% hits. Potency, µM (series often up to 46.1 µM), for inactives: top-dose activity, negative = less viability, actives largely listed as cytotoxic;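 further: NT is the 2HG producing partner of a matched IDH1 knockdown line; 0% = DMSO-treated cells and -100% = media-only wells without cells; nearly all actives have a fitted effect of over 55% in size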
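750 cells/well, RPMI + 5% FBS; 2 h settle, compound pin-transfer, 48 h at 37 degrees C. CellTiter-Glo 10 min RT, luminescence. Normalized to DMSO and media-only wells.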
KB-V1 cytotox: kills drug-selected multidrug resistant KB-V1 cells; Potency, µM (highest dose often 46.1 µM), actives largely listed as cytotoxic; AID 1347076; 400,000 compounds, 3.4% hits; KB-V1 MDR cells viability, CellTiter-Glo, 72 h; further: on the % scale 0 is the no-effect control and ±100 the full control effect; nearly all actives have a fitted effect of over 60% in size
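Cells of the MDR subline KB-V1 are plated, dosed with compound at multiple concentrations, and incubated 72 h at 37 degrees C; CellTiter-Glo is then added and luminescence read after 10 min.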
S2 tox: reduces viability in counter-screen for ATXN expression inhibitors; S2 cells (HEK-293 line with an ATXN2-luciferase reporter) viability, CellTiter-Fluor protease fluorescence, 24 h; 400,000 compounds, 0.49% hits; Potency, µM (top dose mostly 56.7 µM), actives largely listed as cytotoxic; AID 651635; further: nearly all actives have a fitted effect of over 40% in size
HT1080 IDH1KD tx: HT-1080 IDH1 knockdown cell toxicity (counter line) | HT-1080 IDH1 knockdown viability, ATP luminescence, 48 h | Potency, µM (doses to about 46.1 µM), for the others: top-dose activity, negative = toxicity, actives largely listed as cytotoxic | 360,000 compounds, 2% hits;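 further: 0% = DMSO wells and -100% = cell-free medium wells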
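Knockdown cells (IDH1KD HT-1080) received compounds 2 h after plating at 750 cells/well and were kept 48 h at 37 °C in 5% FBS RPMI. A CellTiter-Glo luminescence read gave % activity for curve fitting.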
Numbers without * were called inactive. Most compounds without a hit are left out; they make up all but 6.2% or so of the library. The call rests on the fitted dose curve; in most records, active means well fitted curve in the direction sought with a large enough effect; inconclusive means small, poorly fitted or top-dose-only effect, or another doubt; inactive means no such curve, though single readings can be large; an effect the other way counts as inactive or inconclusive. Potency means the concentration at half of the fitted maximal effect.

`COc1cccc(NC(=O)C2(C)CCN2C(=O)CC2CCCC2)c1` (stereo not given) gave KB-3-1 tox inactive, ATXN2 expr inh 3.5%, HT1080NT lethal 8.7%, KB-V1 cytotox 16.4µM*, S2 tox inactive and HT1080 IDH1KD tx -8.2%.
`NC(=O)c1nsc(C(=O)N(CC(=O)NC2CCCCC2)Cc2ccc3c(c2)OCO3)c1N` gave KB-3-1 tox inactive and KB-V1 cytotox inactive.
Screening COc1ccc(CCNC(=O)c2ccc3c(c2)ncn3-c2ccc(C)cc2C)cc1OC returned KB-3-1 tox inactive, ATXN2 expr inh inconclusive, KB-V1 cytotox inactive and S2 tox inconclusive.
Screening CCCCCOc1ccc(Cn2c(=O)oc3ccc(C)cc32)cc1OC returned KB-3-1 tox inactive, ATXN2 expr inh -15.6%, KB-V1 cytotox inconclusive and S2 tox inactive.
Screening CCN(CC)C(=O)CSc1nc(-c2ccccc2F)nc2c1Cc1c(CO)cnc(C)c1O2 returned KB-3-1 tox inactive, ATXN2 expr inh -0.8%, KB-V1 cytotox inactive and S2 tox inactive.
Cc1cccc(C)c1NC(=S)NC(=O)CCc1ccccc1 was read as KB-3-1 tox inactive, ATXN2 expr inh -11.9%, HT1080NT lethal 10µM*, KB-V1 cytotox inconclusive, S2 tox inactive and HT1080 IDH1KD tx 11.2µM*.
Screening COc1ccc(CNC(=O)c2ccc3c(c2)N=C(C)c2c(C)ccc(C)c2S3)cc1 returned KB-3-1 tox 4.61µM*, ATXN2 expr inh 2.4%, KB-V1 cytotox 1.84µM* and S2 tox inconclusive.
Screening CCN1CCCC1CN(Cc1cc2ccc(C)cc2[nH]c1=O)C(=S)Nc1cccc(OC)c1 (stereo not given) returned KB-3-1 tox inactive, ATXN2 expr inh -9.3%, HT1080NT lethal inconclusive, KB-V1 cytotox inactive, S2 tox inactive and HT1080 IDH1KD tx 18.4µM*.
`CC1Oc2ccccc2N(CC(=O)Nc2ccc3c(c2)OCO3)C1=O` (stereo not given) gave KB-3-1 tox inactive, ATXN2 expr inh 18.9%, HT1080NT lethal 11.8%, KB-V1 cytotox 20.6µM*, S2 tox inactive and HT1080 IDH1KD tx -6.6%.
`COc1ccc(C(=O)NCc2nnc(SC)n2-c2ccccc2C)c(OC)c1OC` gave S2 tox inactive.
COc1cccc(CNc2nc3cc(-c4cccc(Cl)c4)sc3c(=O)n2C)c1OC was read as KB-3-1 tox 14.6µM*, ATXN2 expr inh -0.2%, HT1080NT lethal -4.4%, KB-V1 cytotox 8.2µM*, S2 tox inactive and HT1080 IDH1KD tx -7.2%.
`O=[N+]([O-])c1ccc(N2CCN(c3ccccc3Cl)CC2)cn1` gave KB-3-1 tox 5.17µM*, ATXN2 expr inh -6.7%, HT1080NT lethal 1.2%, KB-V1 cytotox inconclusive, S2 tox inactive and HT1080 IDH1KD tx -4.2%.
COc1ccc(C2/C(=C(/O)c3ccccc3)C(=O)C(=O)N2c2ccccn2)cc1 (stereo not given) was read as KB-3-1 tox inactive, ATXN2 expr inh 13.5%, HT1080NT lethal inconclusive, KB-V1 cytotox inactive, S2 tox inactive and HT1080 IDH1KD tx 8.6%.
CCCNC(=O)Cn1nc(-c2ccc(C)cc2)c2cnc3ccc(CC)cc3c21 was read as KB-3-1 tox inactive, ATXN2 expr inh 6.4%, KB-V1 cytotox inactive and S2 tox inactive.
CN1OC[C@@H]2CN[C@H](c3ccc(-c4cc5ccccc5o4)cc3)C[C@@H]21 was read as KB-3-1 tox inactive, ATXN2 expr inh 0.199µM*, HT1080NT lethal inconclusive, KB-V1 cytotox inactive, S2 tox inactive and HT1080 IDH1KD tx -25.8%.
Screening C[C@@H]1C[C@H]2C3C[C@H](F)C4=CC(=O)C=CC4(C)[C@@]3(F)[C@@H](O)CC2(C)[C@@]1(O)C(=O)COC(=O)C(C)(C)C (stereo not given in full) returned S2 tox inactive.
`O=c1c2sc(-c3ccccc3)cc2nc2n1CCCCC2` gave KB-3-1 tox inactive, ATXN2 expr inh 60.6%, HT1080NT lethal -0.2%, KB-V1 cytotox 11.6µM*, S2 tox inactive and HT1080 IDH1KD tx -3.5%.
For CCO[C@@H]1OC(C(=O)NCc2nc3ccccc3[nH]2)=C[C@H](C(C)(C)C)[C@H]1CCCO the results were KB-3-1 tox 1.3µM*, ATXN2 expr inh 3.8%, HT1080NT lethal 3.26µM*, KB-V1 cytotox inactive, S2 tox inconclusive and HT1080 IDH1KD tx 3.26µM*.
Screening Cc1ccc(NC(=O)c2ccccc2OCC(=O)Nc2ccccc2F)cc1S(=O)(=O)N(C)C returned KB-3-1 tox 5.17µM*, HT1080NT lethal -24.4%, KB-V1 cytotox inconclusive, S2 tox inactive and HT1080 IDH1KD tx inconclusive.
`CC(=O)c1cc2c(cc1NC(=O)c1cc(C)nn1-c1ccccc1)OCO2` gave KB-3-1 tox 5.8µM*, ATXN2 expr inh -7.8%, HT1080NT lethal 0.0%, KB-V1 cytotox inactive, S2 tox inactive and HT1080 IDH1KD tx -6.9%.
Screening CSc1ccc2[nH]c(=O)cc(C)c2c1 returned KB-3-1 tox inactive, ATXN2 expr inh 7.9%, HT1080NT lethal -4.0%, KB-V1 cytotox inconclusive, S2 tox inactive and HT1080 IDH1KD tx -0.3%.
For O=c1cc(-c2ccccc2)[nH]c2cc(Cl)ccc12 the results were KB-3-1 tox inconclusive, ATXN2 expr inh -1.0%, HT1080NT lethal 0.517µM*, KB-V1 cytotox inconclusive, S2 tox inconclusive and HT1080 IDH1KD tx 0.581µM*.
For CC(=O)C1=C(C)NC(SCC(N)=O)=C(C#N)C1c1ccco1 (stereo not given) the results were KB-3-1 tox inactive, ATXN2 expr inh 9.7%, HT1080NT lethal 7.0%, KB-V1 cytotox inconclusive, S2 tox inactive and HT1080 IDH1KD tx 2.4%.
Screening Cc1cc2c(n1-c1ccc(C(N)=O)cc1)CC(C)(C)CC2=O returned KB-3-1 tox inactive, ATXN2 expr inh 0.9%, HT1080NT lethal 9.8%, KB-V1 cytotox inactive, S2 tox inactive and HT1080 IDH1KD tx 3.6%.
Screening Cc1ccc(OCC(O)Cn2c3ccccc3c3ccccc32)cc1 (stereo not given) returned KB-3-1 tox inactive, ATXN2 expr inh -25.7%, HT1080NT lethal inconclusive, KB-V1 cytotox inconclusive, S2 tox inactive and HT1080 IDH1KD tx inconclusive.
For COc1cccc(NC(=O)C2C3CCC4C(CCC32)C4(Cl)Cl)c1 (stereo not given) the results were KB-3-1 tox inactive, ATXN2 expr inh 8.3%, HT1080NT lethal 2.6%, KB-V1 cytotox 11.6µM*, S2 tox inactive and HT1080 IDH1KD tx -10.5%.
Cc1cc(Cl)c(S(=O)(=O)N2CCN(c3ccc(F)cc3)CC2)cc1OCC(N)=O was read as KB-3-1 tox inactive, ATXN2 expr inh -19.0%, HT1080NT lethal -17.7%, KB-V1 cytotox inconclusive, S2 tox inactive and HT1080 IDH1KD tx -28.3%.
CSc1ccccc1NC(=O)CSCc1ccccc1Br was read as KB-3-1 tox inactive, ATXN2 expr inh -3.4%, HT1080NT lethal 2.1%, KB-V1 cytotox inconclusive, S2 tox inactive and HT1080 IDH1KD tx 5.0%.
`C/C=C/c1ccc(OCC(=O)N(C)CC(=O)Nc2ccc(F)cc2)c(OC)c1` gave KB-3-1 tox inactive, ATXN2 expr inh 2.1%, HT1080NT lethal -3.6%, KB-V1 cytotox 16.4µM*, S2 tox inactive and HT1080 IDH1KD tx -7.6%.

Screening data: PubChem, National Center for Advancing Translational Sciences (NCATS)
